Measurements: PubChem BioAssay (Tox21)
Records with an inconclusive call do not appear. Calls of active or inactive are those of the source. Unless noted, calls come from the whole dose curve; as a rule, active = well fitted curve in the direction sought with a large enough effect in the repeat runs; inconclusive = weak or mixed curves; inactive = no such curve, though single readings can be large; an effect the other way counts as inactive or inconclusive.

Key:
[1] = qHTS assay for small molecule agonists of the p53 signaling pathway (AID 651631; calls by dose curve; note: nearly all actives have a fitted effect of over 15% in size)
In short: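 Agonist mode screen using a stably integrated beta-lactamase gene under p53 response elements in HCT-116 cells. Compound exposure lasts 16 h at 37 °C; fluorescence intensity is measured following 2 h FRET substrate loading.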

[2] = qHTS assay for small molecules that induce genotoxicity in human embryonic kidney cells expressing luciferase-tagged ATAD5 (AID 651632); note: nearly all actives have a fitted effect of over 15% in size
In short: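 ATAD5-luc HEK293T, 2,000 cells/well; cpd or DMSO pin-transferred; 16 hr, 37C/5% CO2; Amplite 30 min RT; luminescence.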

[3] = qHTS assay for small molecule agonists of the p53 signaling pathway - cell viability (AID 651633; calls by dose curve;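 note: p53RE-bla HCT reporter cells with a stable beta-lactamase p53 reporter; series mostly up to about 83 µM; nearly all actives have a fitted effect of over 30% in size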)
In short: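 Viability counter-read: CellTiter-Glo luminescence (30 min, room temperature) in the same p53RE-bla plates. These plates had been exposed to compounds for 16 h at 37 C.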

[4] = qHTS assay for small molecules that induce genotoxicity in human embryonic kidney cells expressing luciferase-tagged ATAD5 - cell viability (AID 651634; calls by dose curve; note: nearly all actives have a fitted effect of over 25% in size; note: potency is the fitted concentration of half-maximal effect)
In short: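 Fluorescence from CellTiter-Fluor, reporting protease activity within live cells, served as the viability read-out. HEK293T cells carrying luciferase-tagged ATAD5 had been treated with compound for 15.5 hr at 37C.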

[5] = qHTS assay for small molecule disruptors of the mitochondrial membrane potential - cell viability (AID 720634; calls by dose curve;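 note: human HepG2 liver cancer cells; series mostly up to about 83 µM; nearly all actives have a fitted effect of over 20% in size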)
In short: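 Cells: HepG2, 2,000/well, attached overnight. Compound 1 hr, 37 C/5% CO2. +m-MPI dye, +CellTiter-Glo 30 min RT. Readout: luminescence (ATP).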

[6] = qHTS assay to test for compound auto fluorescence at 590 nm (red) in HepG2 cells (AID 720674)
In short: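 We screened compounds on adherent HepG2 cells, incubating them for an hour at 37 C in 5% CO2 before reading emission at 590 nm under 540 nm excitation; values reflect equivalence to Rose Bengal sodium fluorescence.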

[7] = qHTS assay to test for compound auto fluorescence at 535 nm (green) in HepG2 cells (AID 720675)
[8] = qHTS assay to test for compound auto fluorescence at 590 nm (red) in HEK293 cells (AID 720679)
In short: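 Red-channel autofluorescence (Ex/Em 540/590 nm; Rose Bengal sodium reference) was measured after overnight 37C, 5% CO2 exposure of attached HEK293 cells, 2,000 per well in medium with 10% dialyzed FBS.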

[9] = qHTS assay to test for compound auto fluorescence at 535 nm (green) in HEK293 cells (AID 720680)
[10] = qHTS assay to test for compound auto fluorescence at 460 nm (blue) in HEK293 cell free culture (AID 720681)
In short: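 Blue fluorescence (Ex 405/Em 460 nm, triamterene-equivalent) was read immediately after pin transfer of compound or DMSO into medium (DMEM, 10% FBS) without cells.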

[11] = qHTS assay to test for compound auto fluorescence at 535 nm (green) in HEK293 cell free culture (AID 720682)
In short: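 No cells present: wells hold DMEM supplemented with 10% FBS, into which compound or vehicle is pinned. Green emission is then recorded (485 nm excitation, 535 nm emission) and scaled to fluorescein.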

[12] = qHTS assay to test for compound auto fluorescence at 590 nm (red) in HEK293 cell free culture (AID 720683)
In short: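 Red-channel autofluorescence of compounds in culture medium (DMEM, 10% FBS), no cells, measured at 540/590 nm. Rose Bengal sodium is the reference fluorophore for equivalence.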

[13] = qHTS assay to test for compound auto fluorescence at 590 nm (red) in HepG2 cell free culture (AID 720684)
In short: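 Plate contents were MEM with 10% FBS plus test compound or DMSO, no cells. Fluorescence was recorded with 540 nm excitation and 590 nm emission.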

[14] = qHTS assay to test for compound auto fluorescence at 460 nm (blue) in HepG2 cell free culture (AID 720685)
In short: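 Compound (23 nL) or DMSO pinned into cell-free MEM with 10% FBS; blue fluorescence read at 405/460 nm excitation/emission, expressed as auto-fluorescence equivalency to triamterene.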

[15] = qHTS assay to test for compound auto fluorescence at 535 nm (green) in HepG2 cell free culture (AID 720686)
[16] = qHTS assay to test for compound auto fluorescence at 460 nm (blue) in HepG2 cells (AID 720687)
In short: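 Blue-channel autofluorescence (Ex/Em 405/460 nm, triamterene-equivalent) was measured after 1 hr compound exposure at 37 C, 5% CO2. Cells were HepG2, plated overnight at 37 C in MEM plus 10% FBS.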

[17] = qHTS assay to test for compound auto fluorescence at 460 nm (blue) in HEK293 cells (AID 720678)
In short: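 Blue-channel (Ex/Em 405/460 nm) intensity measured in HEK293 cultures after overnight compound exposure at 37C; signal expressed relative to triamterene. Cells plated 2,000 per well in 10% dialyzed FBS medium and allowed 4-5 hr to attach.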

[18] = target: Glucocorticoid receptor (Homo sapiens) (UniProt P04150); experiment: qHTS assay to identify small molecule agonists of the glucocorticoid receptor (GR) signaling pathway (AID 720691; active = well fitted activation curve with a large enough effect in the signal ratio in the repeat runs, not every such curve was filed as active; the % refers to the signal ratio)
In short: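 Fluorescence intensity from LiveBLAzer B/G FRET substrate (2 h, room temperature) reports beta-lactamase expression driven by the glucocorticoid response element in GR-bla HeLa cells after 18 h compound exposure at 37 C.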

[19] = target: Glucocorticoid receptor (Homo sapiens) (UniProt P04150); experiment: qHTS assay to identify small molecule antagonists of the glucocorticoid receptor (GR) signaling pathway (AID 720692; active = well fitted inhibition curve with a large enough effect in the signal ratio in the repeat runs, not every such curve was filed as active; the % refers to the signal ratio)
In short: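 HeLa GR-bla cells; cmpd + dex 5 nM final, 18 h 37 C; LiveBLAzer B/G FRET substrate 2 h RT; fluorescence intensity read. Antagonist mode, qHTS.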

[20] = qHTS assay for small molecule disruptors of the mitochondrial membrane potential (AID 720635)
In short: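 Mitochondrial membrane potential tracked with Mito-MPS dye, red aggregates (ex 540/em 590 nm) against green monomers (ex 490/em 535 nm). Compound treatment 1 hr at 37C, dye 30 min in HepG2.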

Measured: Potency

Sequence of Glucocorticoid receptor (Homo sapiens) (P04150 whole entry, looked up): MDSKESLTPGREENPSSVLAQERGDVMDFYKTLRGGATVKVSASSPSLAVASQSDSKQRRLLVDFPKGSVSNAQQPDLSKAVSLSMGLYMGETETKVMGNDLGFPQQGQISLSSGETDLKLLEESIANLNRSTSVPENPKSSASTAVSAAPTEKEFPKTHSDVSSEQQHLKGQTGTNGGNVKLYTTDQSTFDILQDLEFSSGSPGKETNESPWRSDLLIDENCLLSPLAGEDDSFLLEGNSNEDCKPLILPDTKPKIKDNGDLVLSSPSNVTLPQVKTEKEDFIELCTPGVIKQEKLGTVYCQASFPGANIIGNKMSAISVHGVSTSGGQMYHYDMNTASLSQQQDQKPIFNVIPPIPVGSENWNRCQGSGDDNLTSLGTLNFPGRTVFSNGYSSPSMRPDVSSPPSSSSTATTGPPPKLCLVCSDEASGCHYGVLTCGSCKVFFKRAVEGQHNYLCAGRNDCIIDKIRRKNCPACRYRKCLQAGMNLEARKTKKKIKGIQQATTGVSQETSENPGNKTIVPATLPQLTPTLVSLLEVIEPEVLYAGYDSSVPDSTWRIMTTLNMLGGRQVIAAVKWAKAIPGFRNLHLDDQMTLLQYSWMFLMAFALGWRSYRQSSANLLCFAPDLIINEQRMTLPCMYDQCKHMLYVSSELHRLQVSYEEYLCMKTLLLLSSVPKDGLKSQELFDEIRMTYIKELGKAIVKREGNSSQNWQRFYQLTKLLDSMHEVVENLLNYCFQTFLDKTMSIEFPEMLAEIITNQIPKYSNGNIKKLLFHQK

O=C(Cn1ccnc1[N+](=O)[O-])NCCO
inactive: [1] | [2] | [3] | [4] | [5] | [6] | [7] | [8] | [9] | [10] | [11] | [12] | [13] | [14] | [15] | [16]

Cc1cscn1
inactive: [1] | [2] | [3] | [4] | [6] | [7] | [17] | [8] | [10] | [11] | [12] | [14] | [15] | [16]

O=C(/C=C/c1ccc(O)c(O)c1)O[C@@H]1C[C@@](OC(=O)/C=C/c2ccc(O)c(O)c2)(C(=O)O)C[C@@H](O)[C@@H]1O
inactive: [1] | [2] | [3] | [4] | [6] | [7] | [17] | [8] | [9] | [10] | [11] | [12] | [13] | [15] | [16] | [18]

CCOC(C)=O
inactive: [1] | [2] | [3] | [4] | [6] | [7] | [8] | [9] | [10] | [11] | [12] | [13] | [15] | [16] | [18] | [19]

Cc1[nH]cnc1CN1CCc2c(c3ccccc3n2C)C1=O
inactive: [1] | [2] | [3] | [4] | [6] | [7] | [17] | [8] | [9] | [10] | [11] | [12] | [13] | [14] | [15] | [16]

CC=C(Cl)Cl
inactive: [1] | [2] | [3] | [4] | [5] | [6] | [7] | [17] | [8] | [10] | [11] | [12] | [13] | [14] | [15] | [16] | [18]

Cc1cc(C)cc(N)c1
inactive: [1] | [2] | [3] | [4] | [20] | [6] | [7] | [17] | [8] | [10] | [11] | [12] | [14] | [15] | [16] | [18]

c1csc(SSc2cccs2)c1
inactive: [1] | [2] | [3] | [4] | [20] | [6] | [7] | [17] | [8] | [10] | [11] | [12] | [13] | [14] | [15] | [16] | [18]

CC(=O)Nc1cc(S(=O)(=O)O)cc2cc(S(=O)(=O)O)c(N=Nc3ccccc3)c(O)c12
inactive: [1] | [2] | [3] | [6] | [7] | [17] | [8] | [9] | [10] | [11] | [12] | [13] | [14] | [15] | [16]
active: [4] 30.6 µM

C=C(C)[C@@H]1CCC2=CCC[C@@H](C)[C@]2(C)C1
inactive: [1] | [2] | [3] | [4] | [6] | [7] | [17] | [8] | [9] | [10] | [11] | [12] | [13] | [14] | [15] | [16] | [18]

CCC1(CO)COCOC1
inactive: [1] | [2] | [3] | [4] | [5] | [6] | [7] | [8] | [9] | [10] | [11] | [12] | [13] | [14] | [15] | [16] | [18] | [19]

FC(F)(F)c1ccccc1Cl
inactive: [1] | [2] | [3] | [4] | [20] | [6] | [7] | [17] | [8] | [9] | [10] | [11] | [12] | [13] | [14] | [15] | [16] | [18]

CN1CCCN=C1COC(=O)C(O)(c1ccccc1)C1CCCCC1 (configuration not stated)
inactive: [1] | [2] | [3] | [4] | [6] | [7] | [8] | [10] | [11] | [12] | [13] | [15] | [16] | [18]

C=C(C)C(=O)OCCCCCCCCCCCCC
inactive: [1] | [2] | [3] | [4] | [20] | [6] | [7] | [17] | [8] | [9] | [10] | [11] | [12] | [13] | [14] | [15]
